High-throughput results (PubChem)
The full list was thinned out, with hits kept by preference.
Giardia FBPA inh – inhibitors of Giardia lamblia fructose-1,6-bisphosphate aldolase | purified Giardia FBPA | A8B2U2 | Potency, µM (top dose mostly 59.6 µM), for the others: at the top dose activity, negative = inhibition, most hits filed as inhibitors | 290,000 tested, 0.71% active; also: nearly all actives have a fitted effect of over 55% in size
Target sequence (A8B2U2 whole entry, looked up): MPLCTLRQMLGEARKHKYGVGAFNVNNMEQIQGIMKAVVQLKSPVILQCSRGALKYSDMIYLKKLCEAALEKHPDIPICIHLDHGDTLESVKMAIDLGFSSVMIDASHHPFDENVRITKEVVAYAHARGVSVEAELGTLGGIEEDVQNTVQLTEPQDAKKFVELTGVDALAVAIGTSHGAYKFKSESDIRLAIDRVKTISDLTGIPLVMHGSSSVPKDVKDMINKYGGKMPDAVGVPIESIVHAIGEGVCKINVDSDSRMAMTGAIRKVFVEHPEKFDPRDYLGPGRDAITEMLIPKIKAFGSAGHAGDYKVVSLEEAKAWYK
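40 nM FBPA preincubated 10 min at RT with compound (up to 57.5 uM final), then substrate plus GAPDH/TPI/NAD/arsenate coupling and diaphorase/resazurin added. Fluorescence read after 20 min at RT, 525/598 nm.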
Cruzain inh Det – inhibitors of Trypanosoma cruzi cruzain with detergent. Potency, µM, without a hit: max response, negative = inhibition, hits mostly inhibitors. 200,000 tested, 0.43% active. purified cruzain, Z-FR-AMC fluorescence, 0.01% Triton. P25779;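 also: plate controls were neutral wells for no effect and buffer without enzyme for full effect; nearly all actives have a fitted effect of over 40% in size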
Target sequence (P25779 123-467 limits assumed): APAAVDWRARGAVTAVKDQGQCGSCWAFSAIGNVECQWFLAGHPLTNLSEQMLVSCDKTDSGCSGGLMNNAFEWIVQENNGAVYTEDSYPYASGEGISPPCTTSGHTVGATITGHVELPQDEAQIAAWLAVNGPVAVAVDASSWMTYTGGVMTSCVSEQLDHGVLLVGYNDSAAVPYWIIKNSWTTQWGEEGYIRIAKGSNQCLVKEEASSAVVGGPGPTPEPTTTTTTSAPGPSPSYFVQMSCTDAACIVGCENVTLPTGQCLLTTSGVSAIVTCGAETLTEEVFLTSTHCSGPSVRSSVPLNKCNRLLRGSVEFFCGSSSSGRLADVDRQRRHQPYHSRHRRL
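Read-out: AMC fluorescence (360 nm excitation, 450 nm emission), four reads over 2 min, first-to-third difference used. Conditions: cruzain 1.5 nM, Z-FR-AMC 2 uM, pH 5.5 acetate, 5 mM DTT, 0.01% Triton X-100.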
Cruzain noTriton – cruzain (T. cruzi) inhibition without detergent; P25779; 200,000 tested, 2.3% active; purified cruzain, Z-FR-AMC fluorescence, no detergent; Potency, µM, without a hit: max response, negative = inhibition, most hits filed as inhibitors;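 also: plate controls were enzyme without inhibitor for no effect and buffer without enzyme for full effect; nearly all actives have a fitted effect of over 40% in size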
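Purified cruzain at 1.5 nM, pre-incubated 15 min with compound at room temperature in 100 mM sodium acetate pH 5.5, 5 mM DTT, 0.00005% Triton X-100. Reaction started with 2 uM Z-FR-AMC; AMC fluorescence increase over 60 s gives rate.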
* = called active by the depositor; ? = inconclusive; . = no result shown; [ ] = dose if it differs, or a comment. Calls follow the shape of the dose curve; as a rule, active = well fitted curve in the direction sought with a large enough effect; inconclusive = small, poorly fitted or top-dose-only effect, or another doubt; inactive = no such curve, though single readings can be large; an effect the other way counts as inactive or inconclusive. Unless noted, % is scaled to controls: 0 for no effect and ±100 for the full control effect; potency is read from the fitted curve at half-maximal effect.

SMILES	Giardia FBPA inh	Cruzain inh Det	Cruzain noTriton
Cc1ccc(NC(=O)COC(=O)c2csc3c2CCC(C)C3)cc1S(=O)(=O)N1CCCCC1 (stereo not given)	-2.9%	-4.3%	25.1µM*
CCc1ccc(N2C(=O)CS(=O)(=O)C23C(=O)N(Cc2ccccc2)c2ccccc23)cc1 (stereo not given)	.	-4.4%	2.51µM*
Cc1ccc(CCNC(=O)c2cn(C)c3ccc(S(=O)(=O)N4CCC(C)CC4)cc3c2=O)cc1	.	-0.3%	-7.4%
O=C(/C=C/c1ccco1)Nc1nc(-c2ccccc2)cs1	-10.2%	-10.8%	?
COc1ccc(-c2noc(N3CCC(C(=O)N(C)c4cc(Cl)ccc4OC)CC3)n2)cc1	.	-0.7%	-5.3%
O=C1CN(C(=O)COC(=O)CNC(=O)c2ccc(Cl)cc2)c2ccccc2N1	7.0%	.	.
CCCCCCCCC/C=C/CC1CC(=O)OC1=O (stereo not given)	.	-4.3%	?
O=C(NNc1nc(-c2ccccc2)c2cc(Br)ccc2n1)c1ccc(S(=O)(=O)N2CCCCC2)cc1	11.3%	-5.0%	25.1µM*
Cc1nnc(NC(=O)c2ccc(S(=O)(=O)N3CC(C)CC(C)C3)cc2)o1 (stereo not given)	-4.6%	.	.
COc1ccc(C(=O)c2sc(Nc3ccccc3F)nc2N)cc1	4.8%	.	.
COc1ccccc1CNC(=O)c1cc2c(s1)-c1ccc(Cl)cc1SC2	.	-4.9%	-11.7%
O=C(CSCc1ccc(Cl)cc1)N/N=C/c1c(Cl)cccc1Cl	3.6%	-3.1%	-4.1%
Cc1ccc(SCc2cc(=O)[nH]c(/N=C(\N)Nc3ccccc3Sc3ccccc3)n2)cc1	1.3%	2.8%	12.6µM*
CCSCC[C@H](N)C(=O)O	.	1.3%	7.2%
NC(=S)N=Nc1c(O)n(Cc2ccc(Br)cc2)c2ccccc12	5.2%	?	?
CCn1c(SCc2ccccc2C)nc(=O)c2c(C(=O)OC)cc(C3CC3)nc21	.	-4.7%	-22.6%
C[C@@]12CC[C@@H]3c4ccc(O)cc4CC[C@H]3[C@H]1CC[C@H]2O	-3.9%[21.7 µM]	-2.4%	-10.5%
Cc1nc(-c2coc3c(O)c(O)ccc3c2=O)cs1	14.1µM*	-2.7%	-12.5%
C=CCOC(=O)C(C(C)=O)C(NC(=O)OC)c1cccs1 (stereo not given)	-1.6%[12.9 µM]	.	.
COc1ccc2c(c1)CC(C(=O)NCCN1CCN(c3cccc(Cl)c3)CC1)CO2 (stereo not given)	.	-4.1%	-4.5%
CN(C)c1ccc(/C=N/N=C2/NC(=O)/C(=C/c3ccc([N+](=O)[O-])cc3)S2)cc1	0.6%	-12.8%	6.31µM*
O=C1CN(C(=O)COC(=O)CNC(=O)c2ccccc2)c2ccccc2N1	2.7%	?	15.8µM*
O=C(N/N=C/c1ccccn1)c1ccc(Br)cc1	9.2%	-6.0%	-10.9%
CC(=O)Nc1nnc(CSCc2ccc(F)cc2)s1	6.2%	.	.
COc1ccc(/C=C/C(=O)Oc2ccc(/C=N/NC(=O)COc3c(C)cccc3C)cc2)cc1	14.1%	3.2%	7.94µM*
SMILES	Giardia FBPA inh	Cruzain inh Det	Cruzain noTriton
C=CCSc1nnc(NC(=O)c2ccc(Cl)nc2)s1	?	1.1%	-19.6%
COCCNc1cc(N2CCN(C3CCCCC3)CC2)c2noc3c2c1C(=O)c1ccccc1-3	.	-1.3%	-17.1%
CC(C)CNC(=O)COC(=O)CNC(=O)c1cc(Cl)cc([N+](=O)[O-])c1	0.6%	10µM*	7.94µM*
O=C(Nc1nc2ccc(F)cc2s1)c1cccc(S(=O)(=O)N2CCc3ccccc32)c1	1.7%	-1.2%	7.94µM*
CCNC(=S)/C(=C(/[O-])c1ccc([N+](=O)[O-])cc1)[n+]1ccccc1	-9.8%	.	.
COc1cc(OC)c(NC(=O)c2c(C)oc3nc(C)nc(N4CCOCC4)c23)cc1Cl	.	0.4%	-8.9%
O=C(CSc1nc2ccccc2o1)Nc1nc(-c2ccccc2)cs1	-4.6%	-3.7%	?
COC(=O)N[C@@H](c1ccc(Br)cc1)C(C(=O)OC)C(=O)OC	1.8%	2.7%	-6.9%
CCSc1nnc(NC(=O)C2Cc3ccccc3CN2S(=O)(=O)CC)s1 (stereo not given)	9.7%	-8.9%	-6.1%
CC(C)c1ccc(CN(Cc2ccco2)c2cnc(S(C)(=O)=O)nc2C(=O)Nc2ccc(F)cc2)cc1	.	-2.5%	15.8µM*
O=C(Nc1nnc(CCS(=O)(=O)c2ccc(Br)cc2)s1)c1ccc([N+](=O)[O-])cc1	3.1%	4.7%	5.01µM*
CN1CCc2c(sc(NC(=O)c3ccco3)c2C(N)=O)C1	-14.4%	.	.
COc1ccc(N/C=C2\CCc3ccccc3C2=O)cc1	11.2µM*	.	.
Cc1cccc(-c2noc(-c3cccnc3NCc3ccco3)n2)c1	.	-15.5%	-4.0%
Cn1c(=O)c2c(nc(Br)n2CCCc2ccccc2)n(C)c1=O	-16.5%	-0.5%	-2.2%
COC(=O)c1ccc(CC(=O)c2nc3ccccc3s2)cc1	5.1%	-2.0%	31.6µM*
COc1ccc(C(=O)NC(=S)Nc2ccc(N3CCCC3)cc2)cc1	3.4%	.	.
N#Cc1c(Sc2ncc(C(F)(F)F)cc2Cl)nsc1C/C=N\OCc1ccccc1Br	-18.8%	-15.3%	7.94µM*
O=C(Nc1nc2c(F)cccc2s1)c1ccc(S(=O)(=O)N2CCCc3ccccc32)cc1	.	1.2%	-1.3%
CCc1ccc(CNC(=O)Cc2ccc(NC(=O)N3CCSc4ncccc43)cc2)cc1	.	-11.0%	-8.0%
O=c1cccccc1NCc1ccccc1	8.89µM*	0.0%	-8.8%
CCOc1ccccc1NC(=O)CCS(=O)(=O)c1cccs1	-12.0%	.	.
CCN1C(=O)c2ccccc2Sc2ccc(NC(=O)Nc3cccc([N+](=O)[O-])c3C)cc21	.	6.4%	-20.4%
O=C(Nc1ccc(N2CCCCC2)cc1)c1ccc(F)cc1	-2.3%	3.7%	25.1µM*
O=C(Cn1c(=O)c(CNc2ccccc2)cc2cc3c(cc21)OCCO3)Nc1ccccc1Cl	.	-2.3%	26.1%
SMILES	Giardia FBPA inh	Cruzain inh Det	Cruzain noTriton
C[C@]12C[C@@](C)(C=C1/C=C/c1ccc(C(F)(F)F)cc1)C(=O)C[C@H]2c1ccc(C(F)(F)F)cc1	0.0%	-2.8%	-2.2%
CC1CCC(N2CC(=O)N(C3CCCCC3)C(c3ccc(Cl)cc3)C2=O)CC1 (stereo not given)	.	0.3%	-7.9%
Cn1nnc2c(N3CCN(c4ccccc4Cl)CC3)ncnc21	.	-0.3%	-7.4%
CC(C)(C)c1c2c(c(C(C)(C)C)c3c1OCN(Cc1ccccc1)C3)OCN(Cc1ccccc1)C2	.	3.1%	3.5%
O=C(O)CCNc1ncnc2nc[nH]c12	.	3.4%	3.3%
CCOC(=O)c1c(C)[nH]c(C(=O)COC(=O)CNC(=O)c2ccccc2Cl)c1C	10.2%	11.2µM*	12.6µM*
